Source: PubChem (National Center for Advancing Translational Sciences (NCATS))
HBB splicing: qHTS Assay for Modulators of Hemoglobin Beta Chain Splicing. HBB splicing reporter cell assay, activation; EGFP reporter with mutant IVS2-654 intron; response scale: normalised to 500 nM splice-correcting PNA. Potency, µM (doses to about 46.1 µM), inactives show at the highest dose activation, hits mostly activators. hit rate 0.06% among 65,000. AID 925, 2007; note: potency is the fitted concentration of half-maximal effect; 0% is about no effect
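Compounds were applied for 2 days to HeLa EGFP-654 cells, 500/well in Optimem with 2% FCS. The reporter's EGFP is disrupted by mis-splicing of beta-globin intron IVS2-654. Readout: summed well GFP fluorescence from 488 nm laser scanning; reference was 500 nM antisense […] 654 PNA.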
GFP derepression: qHTS Assay for Epigenetic Modulators; mouse C127i GFP locus derepression, cytometry, 30 h; Potency, µM (top dose mostly 46.1 µM), for the others: at the highest dose GFP derepression (activation); hit rate 0.09% among 68,000; note: % of control where 0% means no effect
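Locus derepression in mouse mammary C127i cells whose integrated CMV-GFP reporter is normally silent; GFP expression after 30 h compound treatment was quantified by counting fluorescent cells.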
Ub-GFP proteasome: Ubiquitin-GFP Assay; Ubiquitin-GFP reporter cells, proteasome inhibition, GFP fluorescence; response scale: untreated = 0%, 10 µM MG-132 = 100%; Potency, µM (doses to about 45.9 µM), for inactives: top-dose activation (GFP accumulation), usual class: activators; 67,000 tested, under 10 active; AID 526, 2006; active = well fitted activation curve with a large enough effect, not every such curve was filed as active; inconclusive = small, poorly fitted or top-dose-only effect, or another doubt; inactive = no such curve, though single readings can be large or run the other way; note: potency is the fitted concentration of half-maximal effect
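Proteasome block read as GFP accumulation: ubiquitin(G76V)-GFP U2OS cells exposed to compound (2.9 nM–46 uM) for 4 hr at 37 C. Normalization used untreated cells as 0% and 10 uM MG-132 as 100%; concentration-response curves fitted.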
ERK AVP block: qHTS Assay for Inhibitors of the ERK Signaling Pathway using a Homogeneous Screening Assay; HEK293-V1b, vasopressin-stimulated pERK AlphaScreen; Potency, µM (highest dose often 57.5 µM), for inactives: at the top dose activity, negative = inhibition, actives largely listed as inhibitors; hit rate 0.99% among 72,000; AID 995, 2007; note: potency is the fitted concentration of half-maximal effect; % is set by controls: 0 for no effect and ±100 for the full control effect; nearly all actives have a fitted effect of over 55% in size
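qHTS, compounds titrated on V1b-expressing HEK293 cells. Preincubation 30 min at 37C, vasopressin 25 nM for 5 min, lysis 10 min, bead incubation 5 hr at room temperature.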
HEK293 cAMP cs: qHTS Assay for Agonists of the Thyroid Stimulating Hormone Receptor: Activators of Intracellular cAMP Concentrations in Parental HEK 293; parental HEK293 CNG cAMP sensor, membrane potential fluorescence; Potency, µM (series often up to 57.1 µM), for inactives: at the highest dose activation, actives largely listed as activators; hit rate 2.5% among 73,000; note: potency is the fitted concentration of half-maximal effect; % of control where 0% means no effect; nearly all actives have a fitted effect of over 55% in size
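Counterscreen for endogenous-receptor signalling: CNG-channel HEK 293 cells report cAMP rise by membrane depolarization. After 60 min dye equilibration with 100 uM RO 20-1724, compounds incubated 30 min before bottom-read fluorescence at 590 nm.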
TSHR agonist: qHTS Assay for Agonists of the Thyroid Stimulating Hormone Receptor. AID 926, 2007. Potency, µM (titrated, usually from 57.1 µM), without a hit: at the highest dose activation, most hits filed as activators. Thyrotropin receptor (Homo sapiens), P16473. HEK293-CNG-TSHR cells (CNG channel as cAMP sensor), membrane potential dye, cAMP. hit rate 0.48% among 73,000; active = well fitted activation curve with a large enough effect in the main read-out, with a control signal flat, not every such curve was filed as active; inconclusive = small, poorly fitted or top-dose-only effect, or a change in a side signal; inactive = no such curve, though single readings can be large or run the other way; % of control where 0% means no effect;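 note: the control signal comes from parental cells without the receptor; potency is the fitted concentration of half-maximal effect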
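HEK 293 cells stably expressing TSHR and a cAMP-gated CNG channel; parental CNG-only cells as counterscreen. Cells preloaded 60 min with membrane potential dye plus 100 uM RO 20-1724, then compound 30 min; fluorescence read at 590 nm.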
Active calls of the source: *; ? = inconclusive; . = no result given; ! = a repeat was not active; [ ] = remark or other dose. Sampled rows, rich in hits. Any-hit rate of the full collection: about 3.8%. Unless noted, calls come from the whole dose curve; as a rule, active = well fitted curve in the direction sought with a large enough effect; inconclusive = small, poorly fitted or top-dose-only effect, or another doubt; inactive = no such curve, though single readings can be large; an effect the other way counts as inactive or inconclusive.

SMILES | HBB splicing | GFP derepression | Ub-GFP proteasome | ERK AVP block | HEK293 cAMP cs | TSHR agonist
Cc1nc2cnc(N3CCN(C)CC3)nc2n(Cc2ccc(F)cc2)c1=O | 2% | 2%[9.22 µM] | -6% | 1% | 25% | 5%
CCc1ccc(-c2cn(-c3nc(C)cc(C)n3)c(=N)o2)cc1 | 3%[0.369 µM] | 2% | . | -7% | 25µM* | ?
O=c1c(O)c(-c2ccc(O)cc2)oc2ccc(O)cc12 | . | -4%[9.22 µM] | -3% | -17% | -1% | 5%
COC(=O)[C@@H]1C[C@H]1[C@@H](NS(=O)(=O)c1ccc2ccccc2c1)c1ccccc1 | 4% | . | . | 15% | 18% | .
CC1CCC2C(=O)OC(CN=[N+]=[N-])CN2C1c1ccc(Br)cc1 (stereo not given) | 1%[9.22 µM] | . | . | 0%[11.5 µM] | 5µM*! | ?
COc1ccccc1OCc1ccc(C(=O)NC(C)(C)C)o1 | -1% | 8% | -4% | 23% | 16% | 9%
O=c1cc(-c2ccccc2)oc2cc(O)c(O)cc12 | . | . | . | -30% | . | .
Cc1cc(C)nc(SCc2nnc(SCc3ccccc3Cl)o2)n1 | . | 1% | -1% | 19% | 20µM* | ?
COc1ccc(-n2cnnc2SCC(=O)c2cc(C)n(Cc3cccs3)c2C)cc1 | 0%[57.5 µM] | 1% | -4% | ? | 25µM* | ?
Cc1cccc2cc(C#N)c(NCCNC(=O)NC3CCCCC3)nc12 | -7% | -1% | 3% | -10% | 20µM* | ?
CSc1nnc2c3ccccc3n(CCc3ccccc3)c2n1 | -4%[0.0738 µM] | -2% | 7%[9.17 µM] | -2% | 4µM* | ?
CC(=O)NCCSC(=O)c1ccc(F)cc1 | -2% | 1% | 9% | 22% | 3.2µM* | ?
CCCn1c(CN(C)Cc2ccccc2)nc2c1c(=O)n(C)c(=O)n2C | 1% | -1% | -2% | -30% | ? | ?
CC(C)C(OC(=O)c1cc2sccc2n1C)C(=O)NCC1CCCO1 (stereo not given) | . | -2% | 1% | -20% | 2µM* | ?
CCN(CC)CCCNC(=O)c1ccc(Cc2nc3ccccc3[nH]2)cc1 | . | . | . | . | -19% | -4%
Cn1cc(/C(Cc2ccccc2)=N\O)c2ccccc21 | 0% | -3% | 4% | -7% | 29% | 20µM*
Cc1nn(-c2ccccc2)c(Cl)c1C1C(C#N)=C(N)OC2=C1C(=O)CCC2 (stereo not given) | 1% | -1% | -2% | -7% | 10% | 11%
CC[C@@H]1[C@H]2CCCCN3[C@@H]2[C@@H](C[C@H]3[C@@H]2C[C@H](C)C(=O)O2)[C@@H]2[C@H]1OC(=O)[C@H]2C | . | -4%[9.22 µM] | 2% | . | 9% | 3%
CC[C@@H]1Cn2c(c3nc(-c4ccccc4)nc-3n(C)c2=O)N1 | -1% | . | . | -24% | 0% | 3%
N#CCCn1c(=O)c(-c2cc(F)cc(F)c2)nc2cnc(N3CCOCC3)nc21 | 0% | 0%[9.22 µM] | 2% | 15% | 18% | 3%
